The panel holds about 83,000 compounds, 20% with a hit somewhere; the sample as a whole holds those more often.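 How to read the values: 0–100, growth inhibition (40 = 60% inhibited); 0, no net growth; -100 to 0, cell death (-40 = 40% of starting cells died; -100 = all dead).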 Values without a mark were called inactive. The source made the active and inactive calls. Rule for the calls: active = growth percent below 10; inactive = the rest.
Assays:
Test in all cases: NCI-60 one-dose screen, 48 h (100 = growth as untreated, 0 = no growth, -100 = all killed)
Settings in all cases: 10 µM unless noted
[1] = tested on: T-47D breast
[2] = tested on: BT-549 breast
[3] = tested on: MDA-MB-435 melanoma
[4] = tested on: MCF7 breast
[5] = tested on: HCT-116 colon
[6] = tested on: HCC-2998 colon
[7] = tested on: KM12 colon
[8] = tested on: SW-620 colon

SMILES	growth [1]	growth [2]	growth [3]	growth [4]	growth [5]	growth [6]	growth [7]	growth [8]
COc1ccc(Oc2[nH]n(C3=Nc4ccccc4Sc4ccccc43)c(=O)c2C#N)cc1	92.8%	98.2%	101%	101%	93.5%	103%	104%	
NC(=O)CC(NC(=O)COc1ccc(Cl)cc1Cl)C(=O)O (configuration not stated)	109%	108%		102%	101%	109%	104%	105%
CCCCCCCCCCCCCCCCCC(=O)Nc1ccc(O)cc1	93.6%	62.8%		98.9%	106%	120%	100%	98.6%
CCC(CCCN1C(=O)c2ccccc2C1=O)Nc1cc(OC)cc2cccnc12 (configuration not stated)	66.3%	92.9%		20.8%	105%	147%	110%	95%
CC[C@H](Nc1ncnc2nc[nH]c12)c1nc2cccc(NCc3ccc(C(=O)NO)o3)c2c(=O)n1-c1ccccc1	80.8%	86%		91.4%	96.9%	104%	103%	107%
C[C@]12C=CC(=O)C=C1[C@@H](F)C[C@@H]1[C@@H]2[C@@H](O)C[C@@]2(C)[C@H]1CC[C@]2(O)C(=O)CO	99.4%	78.5%	103%	87.4%	105%	105%	100%	
C=C(C)C(C(=O)OCC)(C(=O)OCC)C(C)C	124%	115%		97.4%	109%	119%	106%	107%
CCOC(=O)c1c(C)oc2ncnc(Nc3ccc(NC(=O)Nc4ccc(CC)cc4)cc3)c12	78.3%	84.5%		94.9%	78.8%	114%	103%	113%
COC1=CC(c2ccc[nH]2)=N/C1=C\c1[nH]c(C)c(C(=O)CCCCC(=O)NC(C)(C)C)c1C	40.1%	-11.2% (active)	7.73% (active)	-15.1% (active)		30.5%	20.5%	
COc1ccccc1CNCCCN1C(=O)c2ccc3c4c(ccc(c24)C1=O)C(=O)N(CCCNCc1ccccc1OC)C3=O	-22.9% (active)	-71.6% (active)	-79.3% (active)	-63.9% (active)		-94.7% (active)	-79% (active)	
Oc1ccc2ccccc2c1/C=N\Nc1ccccn1	7.06% (active)	22.2%	25.1%	2.43% (active)	1.72% (active)	21%	29.7%	
COc1ccc(/C(=C(\c2ccccc2)[N+](=O)[O-])c2ccc(OCCN3CCCC3)cc2)cc1	51.5%	74.2%	48.2%	37.4%	44.5%	80.8%	54.1%	
COc1cc(/C(=C2/O[C@@H]([C@H]3COC(C)(C)O3)[C@H]3OC(C)(C)O[C@@H]23)c2ccc3c(c2)OCO3)cc(OC)c1OC	55.9%	79.5%	73.3%	44.5%	9.6% (active)		63.6%	
CNc1nc2ncn(C)c2c(=O)[nH]1	91.4%	88.7%		96%	100%	90.7%	86.8%	95.7%
O=C1C=C(OCC=C(C(F)(F)F)C(F)(F)F)c2ccccc2C1=O	-68.9% (active)	39%		-76.8% (active)	-33.3% (active)	-12.1% (active)	43.3%	-34.9% (active)
CCC(C)(C)c1ccc(OCCCCCCN2CCN(c3ccc(C)c(Cl)c3)CC2)cc1	66.1%	79.5%	97.3%	88.4%	62.3%	83.5%	79.3%	
CCCNC(=O)Oc1ccc(/C(=C(/C)Cc2ccc(OC)cc2)c2ccc(OCCN3CCCCC3)cc2)cc1	45.4%	92.9%		31.8%	73%	84.6%	94%	90.4%
O=C(CBr)OCc1ccc([N+](=O)[O-])o1	95.2%	118%		98.4%	106%	95.2%	105%	83.2%
CCCCCCCCCc1cc[n+](CC(=O)c2ccc([N+](=O)[O-])cc2)cc1	22.2%	15.2%	-20.8% (active)	-41.3% (active)	-34.5% (active)	-76.3% (active)	-31.5% (active)	
COc1ccc(-c2cc(C#N)c(NNC(C)=O)[nH]2)cc1	165%	119%		110%	92%	105%	107%	115%
CCOC(=O)CCCCCCCCC(=O)OCC	89.6%	109%		102%	110%	98.4%	105%	107%
COc1cc(OC)c(NC(=O)n2ncc3cc(Nc4ncnc5ccccc45)ccc32)cc1Cl	97.3%	78.1%		98.1%	101%	89.7%	104%	116%
CC(O)CCC(C)[N+](=O)[O-] (configuration not stated)	103%	106%		101%	109%	126%	103%	104%
CC(C)CCCCCOC(=O)c1ccccc1SSc1ccccc1C(=O)OCCCCCC(C)C	89.6%		107%	93.6%	98.5%	110%	106%	101%
O=C(Nc1ccc(-n2cc(-c3ccncc3)c(-c3ccc(Cl)c(O)c3)n2)cc1)Nc1ccc(Cl)c(C(F)(F)F)c1	4.31% (active)		-37.7% (active)	-0.973% (active)	-15.8% (active)	0.686% (active)	1.21% (active)	11%
